Screening data as filed in PubChem.
AmpC no deterg: inhibitors of E. coli AmpC beta-lactamase without detergent | P00811 | AmpC nitrocefin hydrolysis, absorbance 480 nm, 0.0001% Triton | Potency, µM (series often up to 57.1 µM), for inactives: at the top dose activity change, negative = inhibition, actives largely listed as inhibitors | 330,000 tested, 0.52% active | AID 485341;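 further: plate controls were no compound for no effect and no enzyme for full effect; nearly all actives have a fitted effect of over 20% in size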
Target sequence (P00811 whole entry, looked up): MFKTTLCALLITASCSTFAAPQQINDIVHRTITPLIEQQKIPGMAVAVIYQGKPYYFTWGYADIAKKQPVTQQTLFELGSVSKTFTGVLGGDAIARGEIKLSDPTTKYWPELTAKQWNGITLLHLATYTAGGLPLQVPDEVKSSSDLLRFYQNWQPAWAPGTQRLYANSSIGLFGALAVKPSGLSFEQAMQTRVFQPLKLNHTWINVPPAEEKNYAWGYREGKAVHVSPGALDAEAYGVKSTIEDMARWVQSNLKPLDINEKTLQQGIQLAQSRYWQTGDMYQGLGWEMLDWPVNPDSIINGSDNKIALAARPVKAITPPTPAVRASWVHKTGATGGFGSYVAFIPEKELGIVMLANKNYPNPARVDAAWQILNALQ
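20 mM phosphate pH 7.0 + 0.01% (detergent screen) or 0.0001% Triton X-100; 5.3 nM AmpC reagent; cpd preinc 15 min RT; nitrocefin (800 uM stock) to start; A480 q20 s × 4 min; Activity was normalised to no-enzyme and no-compound control wells.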
FMDV antiviral: foot and mouth disease virus antiviral activity | AID 1159524 | Potency, µM (top dose mostly 57.9 µM), for the others: at the top dose activity change, negative = inhibition, usual class: inhibitors | FMDV antiviral cell-based qHTS | 410,000 tested, 1.2% active; calls by dose curve; tested in HEK293T cells; further: read-out not given here; nearly all actives have a fitted effect of over 45% in size
Sm TGR inh: blocks Schistosoma mansoni thioredoxin glutathione reductase; 360,000 tested, 3% active; Q962Y6; Potency, µM (highest dose often 114 µM), inactives show at the highest dose activity change, negative = inhibition, most hits filed as inhibitors; purified TGR, DTNB reduction, TNB absorbance 405 nm; further: nearly all actives have a fitted effect of over 60% in size
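First, TGR (20 nM dispensed) and NADPH were mixed with compound. Second, a 15 min room-temperature incubation followed. Third, further NADPH and then DTNB were added to start the reaction. Finally, TNB absorbance was monitored kinetically.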
AMA1 RON2 block: AMA1-RON2 (P. falciparum) interaction inhibition; Potency, µM (top dose mostly 58.2 µM), for the others: top-dose activity change, negative = inhibition, hits mostly inhibitors; AID 720542; AlphaScreen AMA1-biotinylated RON2 peptide binding; 360,000 tested, 0.2% active;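 further: 0% = vehicle wells and -100% = peptide control; nearly all actives have a fitted effect of over 45% in size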
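AMA1 (3D7) with his tag at 25 nM final met compounds first, then biotinylated RON2 peptide at 25 nM; detection used donor plus acceptor beads, 10 µg/mL apiece, read by AlphaScreen after 30 min at room temperature.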
AmpC detergent: inhibitors of E. coli AmpC beta-lactamase with detergent. P00811. AmpC hydrolysis of nitrocefin, absorbance 480 nm, 0.01% Triton. Potency, µM (highest dose often 114 µM), inactives show top-dose activity change, negative = inhibition, actives largely listed as inhibitors. 370,000 tested, 0.041% active;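 further: 0% = no-compound wells and -100% = no-enzyme wells; nearly all actives have a fitted effect of over 25% in size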
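AmpC (5.3 nM in the dispensed reagent) in 20 mM phosphate pH 7.0 with 0.01% (detergent screen) or 0.0001% Triton X-100 was preincubated with compounds for 15 min at room temperature. Nitrocefin was then added from an 800 uM solution, and hydrolysis was followed at 480 nm.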
Active calls of the source: *; u = inconclusive; x = no result given; [ ] = another dose, or the depositor's remark. Rows were chosen to be rich in hits. Some 4.1% of all compounds tested hit in one or more screens of this group. Unless noted, the call rests on the fitted dose curve; in most records, active means well fitted curve in the direction sought with a large enough effect; inconclusive means small, poorly fitted or top-dose-only effect, or another doubt; inactive means no such curve, though single readings can be large; an effect the other way counts as inactive or inconclusive. Unless noted, on the % scale 0 is the no-effect control and ±100 the full control effect; potency means the concentration at half of the fitted maximal effect.

SMILES	AmpC no deterg	FMDV antiviral	Sm TGR inh	AMA1 RON2 block	AmpC detergent
CC/C(=N\Nc1cccc2ccccc12)c1c(O)[nH]c(=O)[nH]c1=O	-33%	u	79µM*	-13%	u
O=C(CCC(=O)c1ccc(F)cc1)OC1CCOC1=O (centres undefined)	-2%	4%	50µM*	0%	-6%
CN(C)c1ccc(CC(=O)c2nc3ccccc3s2)cc1	-21%	-10%	40µM*	-11%	-11%
Cc1ccc(N(CC(=O)NCC2CCCO2)C(=O)CCC(=O)Nc2ccccn2)cc1 (centres undefined)	3%	7%	-2%	15%	-13%
CCOc1ccc(S(=O)(=O)N2CCCC(C(=O)N3CCN(c4ccccc4)CC3)C2)cc1 (centres undefined)	105%	28µM*	-14%	-21%	2%
Cc1cccc(-c2cnc(C)nc2C2CCCN(C(=O)c3cccc(Cn4cccn4)c3)C2)c1 (centres undefined)	x	-19%	x	x	x
CCCCNc1c(-c2ccc(-c3cccc(Cl)c3)cc2)nc2ccccn12	-8%	-20%	-15%	-2%	-13%
O=C(NCc1nnc2n1CCN(Cc1ccc(C(F)(F)F)cc1)CC2)c1cccc(F)c1	x	-12%	x	x	x
O=C1c2ccccc2C(=O)N1OS(=O)(=O)c1ccc(F)cc1	-29%	u	0.71µM*	-8%	45µM*
Cc1ccc(OCc2cc(C(=O)NCc3cn4ccccc4n3)no2)cc1C	-4%	-25%	-16%	17%	u
O=C(O)c1ccc(C(=O)C(=O)c2ccccc2)cc1	-18%	15%	-14%	11%	0%
COc1cccc(C(=O)C(C#N)=C(SC)SC)c1	-21%	28µM*	13µM*	-2%	7%
CC(=NNC(=O)c1ccncc1)c1ccccc1Cl	x	12%	x	13%	x
COc1ccc(C(=O)N2CCN(c3ccc([N+](=O)[O-])c(NCCc4ccc(OC)c(OC)c4)c3)CC2)cc1	0%	8.9µM*	1%	-11%	-12%
COc1ccc(N2CCN(C(c3ccccc3)c3nnc(-c4ccccc4Cl)o3)CC2)cc1 (centres undefined)	x	0%	2%	x	8%
Cc1ccc(N2C(=O)NC(=O)/C(=C/C=C/c3ccco3)C2=O)cc1	-21%	u	u	5%[2.32 µM]	-14%
CC1(C)CC(CCNC(=O)CCl)(c2ccccc2)CCO1 (centres undefined)	18%	-26%	45µM*	5%	-5%
O=C(CCS(=O)(=O)c1ccccc1)N1CCCc2ccccc21	2%	19%	40µM*	0%	u
CCOc1ccc(N2C(=O)CC(NC3CCN(C(=O)c4ccc(F)cc4)CC3)C2=O)cc1 (centres undefined)	84%	-11%	18µM*	18%	-2%
COc1ccccc1CNC(=O)c1cc2sccc2n1Cc1ccc(F)cc1	x	-4%	6%	x	-1%
CC(C)(C)c1ccc(/C=C/C(=O)N2CCN(c3ncccn3)CC2)cc1	-6%	u	-2%	1%[2.32 µM]	-11%
C=CCc1ccc(OCCCCNC2CCCC2)c(OC)c1	1%	-9%	6%	-16%	5%
CCOC(=O)c1c(C)oc2nc(C)nc(NCCc3ccc(C)cc3)c12	x	-10%	-15%	x	-2%
COc1ccc2c(c1)c(C(O)CN1CCN(Cc3ccc4c(c3)OCO4)CC1)c(C)n2C (centres undefined)	161%	0%	25µM*	-14%	-9%
COc1ccc(CCNC(=O)c2ccc(Cl)c(S(=O)(=O)N(C)c3ccccc3)c2)cc1	-5%	28µM*	-3%	-4%	0%
SMILES	AmpC no deterg	FMDV antiviral	Sm TGR inh	AMA1 RON2 block	AmpC detergent
CCCCN(C)C(=O)C1CCN(c2ccc(S(=O)(=O)N3CCOCC3)cc2[N+](=O)[O-])CC1	164%	-12%	45µM*	34%	-14%
COC(=O)c1sc(NC(=O)c2cc(-c3ccccc3)nc3ccccc23)c(C#N)c1C	-45%	3.2µM*	-10%	1%	56µM*
COc1ccc2ccc3c(c2c1)N=C[C@]1(O3)N(C)c2ccccc2C1(C)C	-45%	u	28µM*	u	u
COC(=O)C1=C(C)N(CC2CCCO2)C(=O)/C1=C\c1ccc(O)cc1 (centres undefined)	0%	0%	50µM*	-4%	4%
COc1ccc(CNC(=O)CCCc2cn(C)c3ccccc23)c(OC)c1	x	-6%	3%	x	6%
Cc1nn(-c2ccc3ccccc3c2)c(=O)c2ccccc12	-24%	50%	24%	10%	0%
COc1cccc(NC(=O)c2cnc(SCC(=O)NCc3ccc4c(c3)OCO4)n(C)c2=O)c1	-10%	u	-18%	19%	-8%
COc1ccc(-n2cc(-c3ccccc3)c3c(N4CC(C)OC(C)C4)ncnc32)cc1 (centres undefined)	144%	22µM*	-8%	u	-2%
O=C1CCCc2c1cc(C(=O)NC1CCSC1=O)c(=O)n2-c1ccccc1 (centres undefined)	-19%	34%	35µM*	2%	-2%
CCc1ccc(NC(=O)C/C(C)=N/NC(=O)OCc2ccc(OC)cc2)cc1	6%	0%	-10%	-1%	-13%
Cc1nn(-c2ccc(Cl)cc2)c(=O)c2ccccc12	-2%	32%	x	-7%	2%
O=C(Nc1ccc(Cl)c(C(F)(F)F)c1)c1ccncc1	-7%	-12%	-9%	8%	-6%
O=C(c1ccc(Br)cc1)c1cc2ccc(O)cc2oc1=O	-34%	23%	35µM*	-5%	2%
O=S(=O)(Nc1ccc(O)c2ccccc12)c1ccc(F)cc1	x	u	x	-30%	x
Cc1cnc(C)c(N2CCN(Cc3nc(-c4cccc(F)c4F)oc3C)CC2)n1	216%	-24%	35µM*	-5%	6%
O=c1ccc2[n+]([O-])c3ccc(O)cc3oc-2c1	-31%	-21%	2.2µM*	3%	0%
Cc1ccc(/C=N/n2c(-c3ccccn3)n[nH]c2=S)o1	-11%	12%	45µM*	u	7%
O=C(c1ccc(CS(=O)(=O)c2ccccc2)o1)N1CCOCC1	-6%	-21%	40µM*	-5%	5%
C=CC(=O)Nc1cccc(N(C)c2ccnc(Nc3ccc(N4CCN(C)CC4)cc3)n2)c1	x	u	x	22µM*	x
CC(=O)Cc1cc(O)c2ccccc2c1OC(=O)c1ccccc1	-4%	-16%	x	-14%	1%
CC1=CC(c2ccccc2)n2nc(N3C(=O)CCC3=O)nc2N1 (centres undefined)	-9%	-5%	53%	47%	0%
CCOc1ccccc1NC(=O)N1CCC(NC(=O)c2cccc(C)c2)CC1	-6%	-16%	25µM*	5%	u
CCOC(=O)c1c(C)nc2sc3c(c2c1-c1ccc(OC)cc1)NC(c1ccccc1)NC3=O (centres undefined)	22%	u	-1%	7%	-9%
CCOC(=O)C1=C(C)NC(=O)NC1c1ccc([N+](=O)[O-])o1 (centres undefined)	-3%	4%	40µM*	4%	0%
O=C(O)c1cccc(Cn2c(Cl)c(/C=N/NC(=O)c3ccco3)sc2=O)c1	-4%	6%	45µM*	39%	1%
